Drawing on ChEMBL document CHEMBL1157539, “Thousands of chemical starting points for antimalarial lead identification” (Nature, 2010), this text covers Inhibition for 33 compounds.

Common to all, as to format: functional
Assay [1] concerns Plasmodium falciparum. Kind of assay: GSK_TCMDC: Inhibition of Plasmodium falciparum 3D7 in whole red blood cells, using parasite LDH activity as an index of growth. Test compounds present at 2uM.
Assay [2] has as its system Plasmodium falciparum. Kind of assay: GSK_TCMDC: Inhibition of Plasmodium falciparum Dd2 in whole red blood cells, using parasite LDH activity as an index of growth. Test compounds present at 2uM.
In assay [3] the test system is HepG2. Kind of assay: GSK_TCMDC: Percent inhibition of human HepG2 cell line. Test compounds present at 10uM.

Regarding `CCN(CC)CCN(Cc1ccc(-c2ccc(C(F)(F)F)cc2)cc1)C(=O)Cn1cc(Cc2cnn(C)c2)c(=O)nc1/C=C/c1cccc(F)c1F.O=C(O)C(O)C(O)C(=O)O`, the Inhibition is 95% in assay [1], 98% in assay [2] and 11% in assay [3].

Regarding `Cc1ccc(NC(=O)Nc2ccccc2)cc1-c1ccc(C(=O)Nc2ccncc2)cc1`, the values for the Inhibition in assay [1], in assay [2] and in assay [3] were 99%, 52% and 67%, respectively.

Consider `CCOc1ccc(C2CCN(CCCCNC(=O)c3ccc(NC(=O)c4ccc(Cl)cc4)cc3)CC2)c(CC)c1`, for which the results for the Inhibition in assay [1], in assay [2] and in assay [3] were 100%, 64% and 44%, respectively.

As for `O=C(/C=C/c1ccc(Cl)c(Cl)c1)NCCCCCN1CCC(CCNC(=O)/C=C/c2ccc(Cl)c(Cl)c2)CC1`, the Inhibition in assay [1] stood at 100%; in assay [2], 56%; in assay [3], 68%.

With `CC(C)CNCc1cccc(-c2cccc(CNCCCN3CCN(C)CC3)c2)c1.O=C(O)C(F)(F)F`, the Inhibition in assay [1] stood at 88%; in assay [2], 7%; in assay [3], 5%.

Take `COc1ccc(NC(=O)/C=C/c2ccccc2Cl)cc1OCCN1CCC(N(C)C)CC1`: the Inhibition is 89% in assay [1], 19% in assay [2] and 18% in assay [3].

With `COc1cc2ncnc(Nc3ccc(OCc4ccccc4)c(C(F)(F)F)c3)c2cc1OC.Cl`, the Inhibition in assay [1] was 100%; in assay [2], 78%; in assay [3] it was 8%.

Regarding `CC(=O)Nc1ccc(CN2CCC(NC(=O)c3ccc(-c4ccc(N(C)C)cc4)s3)CC2)cc1.O=C(O)C(F)(F)F`, the Inhibition is listed as 100% in assay [1], 57% in assay [2] and 20% in assay [3].

In the case of `N=C(N)Nc1nc(-c2cccc(NC(=O)NCCc3c[nH]c4ccc(OCc5ccccc5)cc34)c2)cs1`, the Inhibition in assay [1] stood at 100%; in assay [2] it was 30%; in assay [3], 0%.

Turning to `CC(C)CNC(=O)c1cncc(-c2ccc(CN3CCC(N4CCCC4)CC3)cc2)c1.O=C(O)C(F)(F)F`, the Inhibition in assay [1] stood at 100%; in assay [2] it was 42%; in assay [3], 25%.

Take `O=c1cc(NCCC2CC=CCN2Cc2ccc(Cl)c(Cl)c2)[nH]c2ccccc12` (centres undefined): the Inhibition is on record as 94% in assay [1], 77% in assay [2] and 7% in assay [3].

For `CC(C)NCc1ccc(-c2ccc(CN3CCCC(c4ccccc4)C3)cc2)c(C(=O)NCC2CCCCC2)c1.O=C(O)C(F)(F)F` (centres undefined), the Inhibition in assay [1] stood at 97%; in assay [2], 53%; in assay [3], 79%.

Turning to `COc1ccc2nccc([C@@H](O)CN3CCC(NCCOc4ccccc4C#N)CC3)c2c1.O=C(O)C(=O)O`, the figures for the Inhibition in assay [1], in assay [2] and in assay [3] were 100%, 99% and 10%, respectively.

`COc1ccc(-c2nc(NC(=O)CS(=O)(=O)c3ccccc3)sc2C)cc1`: the Inhibition in assay [1] is reported as 99%; in assay [2], 82%; in assay [3], 7%.

In the case of `O=C(O)C(F)(F)F.O=S(=O)(NCCN1CCCC1)c1ccc(-c2cccc(CNCc3ccc(F)cc3)c2)cc1F`, the Inhibition turned out to be 97% in assay [1], 36% in assay [2] and 43% in assay [3].

For the compound `Cc1cc(OCC2CCCN(c3ncc(C(=O)NC4CC4)cc3Cl)C2)ccc1F` (centres undefined), the Inhibition in assay [1] is listed as 88%; in assay [2], 68%; in assay [3], 3%.

Take `O=C(NCC1CCC(CNCCCc2ccccc2)CC1)c1cc(Cl)cc(Cl)c1` (centres undefined): the Inhibition in assay [1] is on record as 89%; in assay [2], 13%; in assay [3] it was 58%.

For `Cc1cccc(Nc2nc(C)cc(N3CCCN(CC4CCCCC4)CC3)n2)c1`, the results for the Inhibition in assay [1], in assay [2] and in assay [3] were 83%, 21% and 20%, respectively.

In the case of `CCc1ccc(NC(=O)c2ccc(CN3CCCN(Cc4cccc(C)c4)CC3)cc2)cc1.O=C(O)C(F)(F)F`, the Inhibition in assay [1] was determined as 80%; in assay [2], 0%; in assay [3], 53%.

As for `Br.CC1(C)NC(N)=NC(=N)N1OCCCc1c(Cl)cccc1Cl`, the results for the Inhibition in assay [1], in assay [2] and in assay [3] were 95%, 97% and 71%, respectively.

Turning to `CC(C)(C)c1cc(NC2CC2)nc(-c2ccccn2)n1`, the Inhibition in assay [1] was found to be 94%; in assay [2] it was 79%; in assay [3] it was 7%.

On to `CC(C)CC1c2[nH]c3ccccc3c(=O)c2CN1C(=O)OC(C)(C)C` (centres undefined), for which the Inhibition is listed as 97% in assay [1], 96% in assay [2] and 2% in assay [3].

As to `Nc1nc(N)c2c(Cl)c(N3CCOCC3)ccc2n1`, the Inhibition in assay [1] is reported as 96%; in assay [2] it was 3%; in assay [3] it was 65%.

Regarding `Nc1ncnc2cc(-c3cccc(S(N)(=O)=O)c3)sc12`, the values for the Inhibition in assay [1], in assay [2] and in assay [3] were 98%, 99% and 13%, respectively.

For `CC(C)CC(NC(=O)c1ccc(F)cc1)C(=O)N[C@H](/C=N/N1CCNC1=O)CC(C)C` (some centres undefined), the Inhibition in assay [1] is 89%; in assay [2], 84%; in assay [3] it was 0%.

With `NC1CCN(Cc2ccc(-c3ccc(-c4nc5cc(F)ccc5[nH]4)cc3)cc2)C1.O=C(O)C(F)(F)F` (centres undefined), the Inhibition in assay [1] was determined as 98%; in assay [2] it was 99%; in assay [3], 41%.

Consider `CN(C)CCCOc1ccc(CN2CC[C@H](NC(=O)c3ccc(Cl)c(Cl)c3)C2)cc1Br.O=C(O)C(F)(F)F`, for which the Inhibition in assay [1] is on record as 100%; in assay [2], 34%; in assay [3] it was 11%.

For `O=C(Nc1ccc(C(F)(F)F)cc1)c1ccc(S(=O)(=O)NC2CCN(CC3CCCCC3)C2)cc1.O=C(O)C(F)(F)F` (centres undefined), the figures for the Inhibition in assay [1], in assay [2] and in assay [3] were 99%, 16% and 33%, respectively.

With `N#Cc1ccc(C(=O)Nc2ccc(Cl)c(N3CCN(CCc4ccccc4)CC3)c2)cc1.O=C(O)C(F)(F)F`, the figures for the Inhibition in assay [1], in assay [2] and in assay [3] were 90%, 35% and 5%, respectively.

For the compound `CN1CCC(NCc2ccc(-c3ccc(S(=O)(=O)NCc4ccccc4)cc3)cc2)CC1.O=C(O)C(F)(F)F`, the results for the Inhibition in assay [1], in assay [2] and in assay [3] were 99%, 51% and 40%, respectively.

Regarding `CS(=O)(=O)CCNCc1ccc(-c2ccc3c(Nc4ccc(Cl)cc4F)ccnc3c2)o1`, the Inhibition worked out at 99% in assay [1], 98% in assay [2] and 6% in assay [3].

In the case of `CC(C)N1CCC(N(Cc2ccc(-c3ccc(Cl)cc3)cc2)C(=O)Cn2c(CCc3cccc(F)c3F)cc(=O)c3ccccc32)CC1.O=C(O)C(O)C(O)C(=O)O`, the Inhibition in assay [1] is 96%; in assay [2], 73%; in assay [3], 62%.

Take `O=C(/C=C/c1ccc(Cl)c(Cl)c1)NCCCCCN1CCC(NC(=O)NCCc2ccccc2)CC1`: the Inhibition in assay [1] is listed as 100%; in assay [2], 7%; in assay [3] it was 23%.

What is called Inhibition is the percentage by which the read-out fell short of the control. Read a high Inhibition as a response far below the control.
